About 83,000 compounds went through this panel and 20% of them were active in at least one assay; those are over-represented in the sample as a whole.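 Percent growth is the endpoint: 0 to 100 indicates growth inhibition (40 means 60% inhibition), 0 means no net growth, and negative values indicate cell death.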 The source made the active and inactive calls. How the source made its calls: active means growth percent below 10; inactive means the rest.
Assays:
Assay in all cases: NCI-60 one-dose screen, 48 h (100 = growth as untreated, 0 = no growth, -100 = all killed)
Conditions in all cases: 10 µM unless noted
[1] = tested on: NCI-H23 lung
[2] = tested on: NCI-H226 lung
[3] = tested on: NCI-H322M lung
[4] = tested on: HOP-62 NSCLC
[5] = tested on: NCI-H460 lung
[6] = tested on: HOP-92 NSCLC
[7] = tested on: NCI-H522 lung
[8] = tested on: A549/ATCC NSCLC
[9] = tested on: 786-0 renal
[10] = tested on: DU-145 prostate
[11] = tested on: K-562 leukemia
[12] = tested on: MALME-3M melanoma
[13] = tested on: MDA-MB-231 breast
[14] = tested on: RXF 393 renal
[15] = tested on: SF-268 CNS
[16] = tested on: SF-295 CNS
[17] = tested on: SF-539 CNS
[18] = tested on: UACC-257 melanoma
[19] = tested on: M14 melanoma
[20] = tested on: COLO 205 colon

Measured: growth

O=C1NC(c2ccc(Cl)c(Cl)c2)=C/C1=C\c1ccccc1
active: [9] 9.12%
inactive: [1] 84.8% | [2] 57.7% | [3] 79% | [4] 69.1% | [5] 18.6% | [6] 72.1% | [7] 79% | [8] 55.1% | [10] 95.9% | [11] 72.6% | [12] 63.3% | [13] 69.9% | [14] 65.2% | [15] 92.3% | [16] 52.2% | [17] 84.7% | [18] 98.2% | [19] 90.9%

COc1cnc2c(c1)C(=O)c1c-2n(CCCN2CCN(CCO)CC2)c(=O)c2cc([N+](=O)[O-])ccc12
active: [1] -40.2% | [3] -20.4% | [5] -75.7% | [8] -88.9% | [9] -85.4% | [11] -26.6% | [13] -35.8%
inactive: [2] 64% | [4] 39.8% | [6] 76.9% | [7] 38.3% | [20] 62% | [10] 43.3% | [14] 74.3% | [15] 31% | [16] 29.2% | [17] 57.5% | [19] 18.2%

O=C1C(Cl)=C(Nc2ccc(S(=O)(=O)c3ccc(NC4=C(Cl)C(=O)c5ccccc5C4=O)cc3)cc2)C(=O)c2ccccc21
active: [1] -12.9% | [6] -26.2% | [7] -67.4% | [10] -15.1% | [11] 8.57% | [12] -48.5% | [14] -96% | [15] -56.3% | [17] 1.36% | [18] -81.3% | [19] -57.6%
inactive: [2] 91.2% | [3] 64.5% | [4] 36.1% | [5] 37.2% | [8] 74% | [9] 26.4% | [13] 45.4% | [16] 34.1%

COc1cc2c(cc1-c1c(C)noc1C)ncc1nc(C3CCC(F)(F)CC3)n([C@@H](C)COC(F)F)c12
inactive: [1] 60.2% | [2] 55% | [3] 40.6% | [4] 31.7% | [5] 55.3% | [6] 35.1% | [7] 31.5% | [8] 37.5% | [9] 43.5% | [10] 66.9% | [11] 25% | [12] 76.1% | [13] 41.6% | [14] 54.7% | [15] 67.8% | [16] 47.7% | [17] 30.8% | [18] 35.9% | [19] 41.4%

N#CC1=C(N)Oc2ccc3ccccc3c2C1c1ccccc1Cl (stereo unspecified)
inactive: [1] 61.6% | [2] 70.8% | [3] 74.9% | [4] 38.7% | [5] 20.4% | [6] 69.1% | [7] 34.4% | [8] 53% | [9] 42.4% | [10] 73.3% | [11] 13.2% | [12] 46.2% | [13] 51.3% | [14] 58.7% | [15] 57.7% | [16] 11.7% | [17] 35% | [18] 66.7% | [19] 13.4%

O=c1c(CNc2ccc(S(=O)(=O)Nc3ncccn3)cc2)coc2ccccc12
inactive: [1] 102% | [2] 103% | [3] 97.1% | [4] 93% | [5] 105% | [6] 102% | [7] 89.7% | [8] 93.5% | [9] 102% | [10] 108% | [11] 100% | [12] 94% | [13] 99.9% | [14] 103% | [15] 108% | [17] 95.2% | [18] 108% | [19] 99.2%

CN(C)CCCC1(c2ccc(F)cc2)OCc2cc(-c3ccc(C(F)(F)F)nc3)ccc21 (stereo unspecified)
active: [18] -31.8%
inactive: [1] 80.6% | [2] 90.6% | [3] 84.7% | [4] 83.3% | [5] 72.9% | [6] 51.1% | [7] 74.7% | [8] 71.4% | [9] 72.7% | [10] 83.6% | [11] 13.5% | [12] 34.9% | [13] 72.6% | [14] 45.1% | [15] 73.7% | [16] 81.2% | [17] 80.8% | [19] 13.8%
